Measured values reported in PubChem BioAssay (NCI).
Several values for one entry are separate records, joined by “and”; a condition that tells them apart may be missing. Equal values may be shown once. Compounds without any hit were thinned out: in the full panel of roughly 83,000, 20% have a hit.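 For each line, cells grew in 96-well plates with the test compound present at a single concentration for 48 hours.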 Activity calls are given as the source filed them. Rule for the calls: active = growth percent below 10; inactive = the rest.

How the values were obtained:
Assay in all cases: NCI-60 one-dose screen, 48 h (100 = growth as untreated, 0 = no growth, -100 = all killed)
NCI-H23 lung = conditions: 10 µM unless noted
NCI-H226 lung = conditions: 10 µM unless noted
NCI-H322M lung = conditions: 10 µM unless noted
HOP-62 NSCLC = conditions: 10 µM unless noted
NCI-H460 lung = conditions: 10 µM unless noted
HOP-92 NSCLC = conditions: 10 µM
NCI-H522 lung = conditions: 10 µM
A549/ATCC NSCLC = conditions: 10 µM unless noted
786-0 renal = conditions: 10 µM unless noted
COLO 205 colon = conditions: 10 µM unless noted
DU-145 prostate = conditions: 10 µM unless noted
K-562 leukemia = conditions: 10 µM unless noted
MALME-3M melanoma = conditions: 10 µM unless noted
MDA-MB-231 breast = conditions: 10 µM unless noted
RXF 393 renal = conditions: 10 µM unless noted
SF-268 CNS = conditions: 10 µM unless noted
SF-295 CNS = conditions: 10 µM unless noted
SF-539 CNS = conditions: 10 µM unless noted
UACC-257 melanoma = conditions: 10 µM unless noted
M14 melanoma = conditions: 10 µM unless noted

Measured: growth

c1ccc(CNCCNCc2ccccc2)cc1
inactive: NCI-H23 lung 117% | NCI-H226 lung 90.4% | NCI-H322M lung 106% | HOP-62 NSCLC 98.8% | NCI-H460 lung 104% | HOP-92 NSCLC 80.6% | NCI-H522 lung 106% | A549/ATCC NSCLC 101% | 786-0 renal 107% | COLO 205 colon 109% | DU-145 prostate 114% | K-562 leukemia 98.1% | MALME-3M melanoma 109% | MDA-MB-231 breast 118% | RXF 393 renal 104% | SF-268 CNS 120% | SF-295 CNS 90.8% | SF-539 CNS 101% | UACC-257 melanoma 117% | M14 melanoma 111%

O=C1OC(c2ccccc2)=N/C1=C\c1ccccc1
inactive: NCI-H23 lung 99.8% | NCI-H226 lung 90.9% | NCI-H322M lung 96.2% | HOP-62 NSCLC 99.6% | NCI-H460 lung 103% | HOP-92 NSCLC 88.7% | NCI-H522 lung 108% | A549/ATCC NSCLC 95.6% | 786-0 renal 95.9% | COLO 205 colon 113% | DU-145 prostate 113% | K-562 leukemia 104% | MALME-3M melanoma 86.4% | MDA-MB-231 breast 111% | RXF 393 renal 106% | SF-268 CNS 103% | SF-295 CNS 99% | SF-539 CNS 99.5% | UACC-257 melanoma 96.5% | M14 melanoma 100%

CC(C)NCC(O)c1ccc(O)c(O)c1 (configuration not stated)
inactive: NCI-H23 lung 98.6% and 68.3% and 98.2% | NCI-H226 lung 88.4% and 114% and 98.8% | NCI-H322M lung 92.1% and 96.7% and 106% | HOP-62 NSCLC 97.9% and 90.6% and 86.7% | NCI-H460 lung 108% and 101% and 105% | HOP-92 NSCLC 60.1% and 59% and 68.4% | NCI-H522 lung 82.4% and 140% | A549/ATCC NSCLC 106% and 119% and 103% | 786-0 renal 94.9% and 90.6% and 99.7% | COLO 205 colon 107% and 114% and 104% | DU-145 prostate 110% and 119% and 103% | K-562 leukemia 112% and 101% | MALME-3M melanoma 101% and 88.7% and 141% | MDA-MB-231 breast 84% and 78.9% and 85.1% | RXF 393 renal 103% and 105% | SF-268 CNS 102% and 106% and 86.6% | SF-295 CNS 108% and 110% and 105% | SF-539 CNS 95.9% and 87.7% and 85.6% | UACC-257 melanoma 109% and 102% | M14 melanoma 98.1% and 96.8% and 113%

O=c1[nH]cnc2c1ncn2C1OC(CO)C(O)C1O (configuration not stated)
inactive: NCI-H23 lung 116% and 104% and 109% | NCI-H226 lung 108% and 103% and 97.4% | NCI-H322M lung 112% and 137% and 102% | HOP-62 NSCLC 104% and 110% and 96.5% | NCI-H460 lung 109% and 122% and 106% | HOP-92 NSCLC 84.1% and 79.4% and 115% | NCI-H522 lung 107% and 100% and 93.2% | A549/ATCC NSCLC 112% and 102% and 107% | 786-0 renal 106% and 111% and 107% | COLO 205 colon 114% and 118% and 113% | DU-145 prostate 126% and 133% and 112% | K-562 leukemia 105% and 108% and 113% | MALME-3M melanoma 131% and 124% and 110% | MDA-MB-231 breast 110% and 105% and 108% | RXF 393 renal 129% and 118% | SF-268 CNS 114% and 112% and 94.2% | SF-295 CNS 124% and 111% and 88.8% | SF-539 CNS 113% and 96.1% | UACC-257 melanoma 104% and 119% | M14 melanoma 100% and 107% and 98.2%

O=C(Cc1ccccc1)c1ccc(O)c(Cl)c1
inactive: NCI-H23 lung 24% | NCI-H226 lung 83.7% | NCI-H322M lung 80% | HOP-62 NSCLC 70.4% | NCI-H460 lung 32.3% | HOP-92 NSCLC 57.6% | NCI-H522 lung 10.3% | A549/ATCC NSCLC 96.4% | 786-0 renal 26.8% | COLO 205 colon 55.4% | DU-145 prostate 18.5% | K-562 leukemia 21.4% | MALME-3M melanoma 50.2% | MDA-MB-231 breast 49.8% | RXF 393 renal 41.7% | SF-268 CNS 41.7% | SF-295 CNS 47.8% | SF-539 CNS 32.9% | UACC-257 melanoma 66.7% | M14 melanoma 30.1%

C#CCOC(=O)Nc1ccccc1
inactive: NCI-H23 lung 98.9% | NCI-H226 lung 108% | NCI-H322M lung 106% | HOP-62 NSCLC 113% | NCI-H460 lung 103% | HOP-92 NSCLC 102% | NCI-H522 lung 101% | A549/ATCC NSCLC 97.4% | 786-0 renal 94.7% | COLO 205 colon 106% | DU-145 prostate 106% | K-562 leukemia 96.9% | MALME-3M melanoma 115% | MDA-MB-231 breast 116% | RXF 393 renal 124% | SF-268 CNS 105% | SF-295 CNS 107% | SF-539 CNS 97.5% | UACC-257 melanoma 93.7% | M14 melanoma 103%

CC1CCC2(C(=O)O)CCC3(C)C(=CCC4C5(C)CCC(O)C(C)(C)C5CCC43C)C2C1C (configuration not stated)
5.46% (active) and 102% (inactive): HOP-62 NSCLC
-31.3% (active) and 76.1% (inactive): 786-0 renal
inactive: NCI-H23 lung 91.9% and 88.2% | NCI-H226 lung 67.9% and 98% | NCI-H322M lung 67.3% and 92.7% | NCI-H460 lung 44.5% and 89.9% | HOP-92 NSCLC 42.5% and 65.8% | NCI-H522 lung 31.1% and 84.1% | A549/ATCC NSCLC 24% and 75.4% | COLO 205 colon 78.5% and 110% | DU-145 prostate 44% and 75.8% | K-562 leukemia 14.4% and 62.6% | MALME-3M melanoma 81.4% and 88.9% | MDA-MB-231 breast 28.1% and 71.6% | RXF 393 renal 40.9% and 79.5% | SF-268 CNS 28.9% and 75.7% | SF-295 CNS 28% and 89.7% | SF-539 CNS 43.1% and 79% | UACC-257 melanoma 39.8% and 90.1% | M14 melanoma 41.1%

O=C(O)/C=C\C(=O)Nc1cccc2ccccc12
inactive: NCI-H23 lung 106% and 91.4% | NCI-H226 lung 90.6% and 107% | NCI-H322M lung 105% and 117% | HOP-62 NSCLC 96% and 104% | NCI-H460 lung 101% and 111% | HOP-92 NSCLC 115% | NCI-H522 lung 79.3% and 100% | A549/ATCC NSCLC 99.9% and 105% | 786-0 renal 113% and 111% | COLO 205 colon 95.4% and 108% | DU-145 prostate 109% and 123% | K-562 leukemia 110% and 94% | MALME-3M melanoma 116% and 119% | MDA-MB-231 breast 85.1% and 107% | RXF 393 renal 113% and 132% | SF-268 CNS 78.6% and 107% | SF-295 CNS 117% and 104% | SF-539 CNS 89.2% and 110% | UACC-257 melanoma 95.1% and 101% | M14 melanoma 99.6% and 96.8%

Nc1nc(N)c2[nH]cnc2n1
inactive: NCI-H23 lung 88.6% | NCI-H226 lung 102% | NCI-H322M lung 111% | HOP-62 NSCLC 88.7% | NCI-H460 lung 96.2% | HOP-92 NSCLC 78.5% | NCI-H522 lung 50.6% | A549/ATCC NSCLC 80.2% | 786-0 renal 91.8% | COLO 205 colon 97.6% | DU-145 prostate 73.1% | K-562 leukemia 76.5% | MALME-3M melanoma 125% | MDA-MB-231 breast 99.3% | SF-268 CNS 83.8% | SF-295 CNS 84.7% | SF-539 CNS 92.8% | UACC-257 melanoma 56.1% | M14 melanoma 88.2%

CC(=O)OC(C)C(=O)NCC(C)O (configuration not stated)
inactive: NCI-H23 lung 100% | NCI-H322M lung 90.7% | HOP-62 NSCLC 100% | NCI-H460 lung 98.2% | HOP-92 NSCLC 98% | NCI-H522 lung 109% | A549/ATCC NSCLC 108% | 786-0 renal 94.9% | COLO 205 colon 107% | DU-145 prostate 104% | K-562 leukemia 97.9% | MALME-3M melanoma 108% | MDA-MB-231 breast 124% | RXF 393 renal 113% | SF-268 CNS 100% | SF-539 CNS 102% | UACC-257 melanoma 108% | M14 melanoma 97.8%

Cc1cc2ccccc2cn1
inactive: NCI-H23 lung 97.1% and 114% | NCI-H226 lung 95.7% and 96% | NCI-H322M lung 101% and 98.4% | HOP-62 NSCLC 101% | NCI-H460 lung 107% and 108% | HOP-92 NSCLC 94.4% and 101% | NCI-H522 lung 109% | A549/ATCC NSCLC 101% and 118% | 786-0 renal 105% and 111% | COLO 205 colon 110% and 119% | DU-145 prostate 114% and 122% | K-562 leukemia 118% and 102% | MALME-3M melanoma 101% and 100% | MDA-MB-231 breast 97.9% and 107% | RXF 393 renal 104% | SF-268 CNS 101% and 134% | SF-295 CNS 100% and 90.3% | SF-539 CNS 102% and 98.7% | UACC-257 melanoma 97.3% | M14 melanoma 107% and 111%
